NCOA1 inh: inhibitors of human steroid receptor coactivator 1 (SRC1) | Q15788 | 360,000 compounds, 0.12% hits | HEK293 GAL4-SRC1 luciferase reporter, luminescence | inhibition, % at 3.6 µM;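 active means inhibition above the campaign mean plus 3 SD, with each screening campaign given its own cutoff, cut at about 60% in these data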
SRC3 inh: inhibits human SRC3 coactivator | Q9Y6Q9 | HEK293 GAL4-SRC3 luciferase reporter, luminescence | inhibition, % at 3.6 µM | 360,000 compounds, 0.17% hits | AID 588352;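 active means inhibition above a per-campaign cutoff, the mean of all compounds plus 3 SD, cut at about 60% in these data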;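 further: higher means less SRC3-driven luciferase light from the GAL4 reporter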
NCOA2 inhibitor: inhibits human steroid receptor coactivator 2 | Q15596 | HEK293 GAL4-SRC2 luciferase reporter, luminescence | inhibition, % at 9 µM | 370,000 compounds, 0.17% hits | AID 651957;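 active means inhibition above the mean inhibition of all tested compounds plus 3 SD, set per campaign, cut at about 52% in these data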
NR2F2 inh: inhibitors of human COUP-TFII (NR2F2); 370,000 compounds, 0.7% hits; AID 686940; HEK293T NGFI-A luciferase reporter, luminescence; inhibition, % at 8.6 µM; P24468;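 active means inhibition above a per-plate cutoff, mean inhibition of test wells between control levels plus 3 SD, cut at about 38% in these data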;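 further: cells cotransfected with COUP-TFII expression vector driving the NGFI-A reporter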
LRH-1 inv ag: suppresses constitutive activity of human LRH-1 | 360,000 compounds, 0.13% hits | inhibition, % at 3.6 µM | HEK293T StAR-luciferase reporter, LRH-1 transfected, 24 h | O00482;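 active means inhibition above the mean inhibition of all tested compounds plus 3 SD, cut at about 73% in these data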
Target sequence (O00482 whole entry, looked up): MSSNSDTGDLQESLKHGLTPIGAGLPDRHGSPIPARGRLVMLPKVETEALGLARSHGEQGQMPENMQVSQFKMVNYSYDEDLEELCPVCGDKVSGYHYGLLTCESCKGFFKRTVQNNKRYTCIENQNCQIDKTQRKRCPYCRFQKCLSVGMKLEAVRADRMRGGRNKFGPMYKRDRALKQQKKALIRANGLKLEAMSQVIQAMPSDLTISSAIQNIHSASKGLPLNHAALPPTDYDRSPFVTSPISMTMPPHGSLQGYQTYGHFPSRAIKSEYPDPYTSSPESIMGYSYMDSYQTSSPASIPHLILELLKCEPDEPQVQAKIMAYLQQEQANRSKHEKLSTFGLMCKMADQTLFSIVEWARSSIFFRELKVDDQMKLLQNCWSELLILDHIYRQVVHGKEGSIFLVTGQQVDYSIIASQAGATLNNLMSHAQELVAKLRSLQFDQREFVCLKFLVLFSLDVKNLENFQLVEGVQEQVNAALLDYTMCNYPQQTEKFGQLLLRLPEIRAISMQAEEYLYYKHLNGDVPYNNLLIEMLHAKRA
Gli-Sufu antag: blocks Gli-Sufu signaling in a luciferase reporter. Sufu-KO-LIGHT fibroblasts, Gli luciferase reporter luminescence. 340,000 compounds, 0.74% hits. inhibition, % at 5 µM;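 active means inhibition above about 55%, limit read from the data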
Gli-Sufu confirm: confirmation of Gli-SUFU pathway antagonists | inhibition, % at 5 µM | shares compounds with Gli-Sufu antag | AID 602428 | 2,500 compounds, 40% hits | Sufu-KO-LIGHT cells, Gli luciferase reporter, luminescence;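 active means mean inhibition at 5 µM reaching about 45%, limit read from the data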
Gli cytotox: cytotoxicity counter-screen for Gli-SUFU antagonists | shares compounds with Gli-Sufu antag | Sufu-KO-LIGHT cells cytotoxicity, ATP luminescence | cytotoxicity, % at 5 µM | 2,500 compounds, 32% hits;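 active means mean cytotoxicity at 5 µM above about 25%, limit read from the data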;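 further: cells exposed to compound overnight for roughly 16 to 18 hours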
Wnt3a counter: Wnt3a reporter inhibition counter-screen; shares compounds with Gli-Sufu antag; Wnt-LIGHT cells, Wnt3a-driven luciferase reporter, luminescence; inhibition, % at 6.25 µM; 2,500 compounds, 20% hits; AID 651995;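 active means mean inhibition above about 25%, limit read from the data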
A number is an active result; 0 = inactive; - = no result shown. Hits are enriched below; roughly 1.3% of the tested compounds scored in any of these assays.

SMILES	NCOA1 inh	SRC3 inh	NCOA2 inhibitor	NR2F2 inh	LRH-1 inv ag	Gli-Sufu antag	Gli-Sufu confirm	Gli cytotox	Wnt3a counter
COc1cc2c(cc1OC)C(COc1ccccc1OC)N(C(=O)c1ccco1)CC2 (stereo not drawn)	0	0	0	0	0	62	0	0	0
COCCSc1nc2c(c(=O)[nH]c(=O)n2C)n1CCCc1ccccc1	0	0	0	0	0	0	0	0	0
C#CCNC(=O)C[C@@H]1C(=O)N(CCc2ccc(Cl)cc2)/C2=C/CCCCC[C@@]21C(=O)OCC	-	-	0	0	-	-	-	-	-
Clc1ccc(-n2cc(-c3ccc(Br)cc3)[n+]3c2CCCCC3)cc1	0	0	0	0	0	0	68	26	0
O=S(=O)(Nc1nc2ccccc2nc1Nc1ccc2c(c1)OCO2)c1ccc(F)cc1	0	0	0	0	0	58	58	0	51
CN(CC1CCCO1)S(=O)(=O)c1ccc(C(=O)Nc2ccc3c(c2)OCO3)cc1 (stereo not drawn)	0	0	0	0	0	0	-	-	-
COc1ccccc1C(=O)Nc1nc2cc3c(cc2s1)OCCO3	0	0	-	-	0	0	-	-	-
COc1ccc(CNC(=O)CN2CCC(NC(=O)c3ccc(OC)cc3)CC2)cc1	0	0	0	0	0	62	0	0	0
CC(=O)Nc1ccc(S(=O)(=O)N(Cc2ccccc2)C(C)C)cc1	0	0	0	0	0	56.8	56.5	0	0
COc1cccc(-c2nnc3sc(-c4ccccn4)nn23)c1	0	0	0	0	0	0	-	-	-
CC(C)Oc1ccccc1C1CC(=O)Nc2cc3c(cc21)OCCO3 (stereo not drawn)	0	0	0	0	0	0	60.2	59.4	0
CC(=O)c1ccc2c(c1)N(C)c1ccccc1S2	0	0	0	0	0	0	-	-	-
COc1cc2c(c(OC)c1OC)-c1ccc(SC)c(=O)cc1C(NC(=O)c1ccccc1)CC2 (stereo not drawn)	0	0	0	0	0	63	66	51	46
CC(COc1cccc(C#N)c1)CN1CCC(C(O)(c2ccccc2)c2ccccc2)CC1 (stereo not drawn)	-	-	0	0	-	-	-	-	-
Cc1cc(C(=O)N/N=C2/CC(C)CC(C)(C)C2)c(C)o1 (stereo not drawn)	0	0	0	0	0	0	0	0	0
CC(=O)N1CCCN(S(=O)(=O)c2ccc3c(c2)oc(=O)n3C)CC1	-	-	0	0	-	-	-	-	-
O=C(C(=O)N1CCC(CNS(=O)(=O)c2ccccc2OC(F)(F)F)CC1)c1cccs1	-	-	0	0	-	-	-	-	-
Cc1cc(=O)oc(C)c1C(=O)NCCN1CCOCC1	0	0	0	0	0	71.6	0	0	25.5
Cc1cc(C)n2nc(N)c(N=Nc3ccc(Cl)cc3)c2n1	0	0	0	0	0	81	0	0	0
O=C(Cn1ccc([N+](=O)[O-])n1)c1ccccc1	0	0	0	0	0	0	0	0	0
O=S(=O)(NCc1cccs1)c1ccc(Br)cc1	0	0	0	0	0	0	-	-	-
O=C(CN1C(=O)/C(=C\C=C\c2ccccc2)SC1=S)Nc1ccc(F)cc1	0	0	0	0	0	0	-	-	-
C=CCCc1ccc(C#N)c(SCc2c(C(=O)OCC)c3cc(OC(C)=O)c(Br)cc3n2C)n1	0	0	-	-	0	73	85	43	41
Cc1ccc2c(c1)C(CS(=O)(=O)NCc1ccc(F)cc1)NC2 (stereo not drawn)	-	-	0	0	-	-	-	-	-
CN(CC(=O)Nc1ccc(F)cc1)C(=O)COC(=O)c1ccccc1	0	0	0	0	0	0	-	-	-
SMILES	NCOA1 inh	SRC3 inh	NCOA2 inhibitor	NR2F2 inh	LRH-1 inv ag	Gli-Sufu antag	Gli-Sufu confirm	Gli cytotox	Wnt3a counter
Cc1cccc(CCNC(=O)Cn2nc(-c3ccccc3)ccc2=O)c1	-	-	0	0	-	-	-	-	-
CCOc1ccc(NS(=O)(=O)c2ccc(C(=O)N3CCCC(C)C3)cc2)cc1 (stereo not drawn)	0	0	0	0	0	57	0	0	0
Cc1nc2ccccc2n1-c1nc(-c2ccco2)cc(C(F)(F)F)n1	0	0	0	0	0	68	78	0	77
O=[N+]([O-])c1ccc(Oc2ccc(C(F)(F)F)cn2)cc1	0	0	0	0	0	0	-	-	-
CC[C@]12c3[nH]c4cc(CCC(=O)N(C)C)ccc4c3CCN1C(=O)[C@@H](CC(=O)NC/C=C(\C)CCC=C(C)C)C[C@@H]2C(=O)N1CCN(C(=O)C2CC2)CC1	0	0	0	0	0	0	54.3	29.5	0
COc1ccc(C2Nc3ccccc3C(=O)N2Cc2ccc(C)o2)cc1COc1c(C)cccc1C (stereo not drawn)	-	-	-	0	-	-	-	-	-
Nc1ccc(N=Nc2ccc(O)cc2)c(N)n1	0	0	0	0	0	60	0	26	0
Cc1ccc(-n2c(SCC(=O)N3CCCc4ccccc43)nnc2-c2cccnc2)c(C)c1	0	0	0	0	0	0	-	-	-
COCC(C)n1c(C)cc(C(=O)COC(=O)c2cnc(Cl)c(Cl)c2)c1C (stereo not drawn)	0	0	0	0	0	0	-	-	-
CCOC(=O)CC[C@@H]1CC[C@]2(CCCN(Cc3nccn3C)C2)O1	-	-	0	0	-	-	-	-	-
Cc1cc(-c2csc3ncnc(N4CCN(C)CC4)c23)cc(C)c1C	0	0	0	0	0	0	-	-	-
O=[N+]([O-])c1ccc(N/N=C/c2sc(N3CCOCC3)nc2-c2ccccc2)c(S(=O)(=O)Nc2ccccc2Cl)c1	0	0	0	0	0	69	81	0	60
c1ccc(-c2cc(-c3nnc4sc(Cc5cccs5)nn34)[nH]n2)cc1	-	-	0	0	-	-	-	-	-
O=C(N/N=C\c1ccc(-c2ccc([N+](=O)[O-])cc2)o1)c1ccc2c(c1)OCO2	0	0	0	0	0	0	-	-	-
CC1=CC(C)(C)N(S(=O)(=O)c2ccc(C)cc2)c2cc(C)ccc21	0	0	0	0	0	58.5	58.2	61.9	0
CSc1ccc(C2(O)Cc3cccc[n+]3C2c2ccccc2)cc1 (stereo not drawn)	0	0	0	0	0	55.8	0	0	0
CCOc1cc(C(=O)N/N=C/C(Br)=C/c2ccccc2)cc(OCC)c1OCC	0	0	0	0	0	0	64	47	0
CCN(CC)C(=O)c1oc(=O)c2ccccc2c1-c1ccc(C)cc1	-	-	0	0	-	-	-	-	-
CCC1(O)CC2CN(CCc3c([nH]c4ccccc34)C(C(=O)OC)(c3cc4c(cc3OC)N(C=O)C3C(O)(C(=O)OC)C(OC(C)=O)C5(CC)C=CCN6CCC43C65)C2)C1 (stereo not drawn)	0	0	0	0	0	0	63	65	0
CCn1ncc(C2=NOC(C(=O)NCc3ccc(Cl)cc3)C2)c1C (stereo not drawn)	0	0	0	0	0	0	50	45	0

High-throughput results: PubChem, several laboratories
